Values joined by “and” are separate entries in the source; they are usually repeats but may differ in a detail not shown here. Equal values may be shown once. The campaign covered roughly 5,500 compounds. About 2,000 (36%) were called active. Inconclusive results (about 18%) are left out. Rule as the data show it: active = normalized growth mostly below about 0.91 (no sharp cut-off); inconclusive = no clear call, values can overlap the other calls; inactive = mostly above about 0.92. The list shows a part of the results.
Assay: chemical genetic growth profiling, strain panel (AID 1159580);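 also: tested at 20 µM; growth read once vehicle control cultures reached saturation at 30 °C; 1 = growth at the plate median or of vehicle wells; lower values mean less growth of the strain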
Settings: S. cerevisiae deletion strains, growth OD

Measured: normalized growth

O=C1C=CC2=C3c4cc(O)c(O)cc4C[C@@]3(O)COC2=C1
inactive: locus YAL021C, strain ccr4, active compounds read low 0.965 | locus YAL026C, strain drs2, active compounds read low 0.973 | locus YAL030W, strain snc1, active compounds read low 0.979 | locus YBL061C, strain skt5, active compounds read low 0.992 | locus YBR009C, strain hhf1, active compounds read low 0.984 | locus YBR021W, strain FUR4, active compounds read low 1.01 | locus YBR023C, strain chs3, active compounds read low 0.99 | locus YBR171W, strain sec66, active compounds read low 0.988 | locus YBR229C, strain ROT2, active compounds read low 0.998 | locus YBR231C, strain swc5, active compounds read low 0.978 | locus YBR279W, strain paf1, active compounds read low 0.985 | locus YCL011C, strain gbp2, active compounds read low 0.975 | locus YCL016C, strain dcc1, active compounds read low 0.95 | locus YCL029C, strain bik1, active compounds read low 1 | locus YCL061C, strain MRC1, active compounds read low 0.98 | locus YCL069W, strain vba3, active compounds read low 0.981 | locus YCR088W, strain abp1, active compounds read low 0.99 | locus YDL005C, strain med2, active compounds read low 0.966 | locus YDL035C, strain GPR1, active compounds read low 1.03 | locus YDL040C, strain nat1, active compounds read low 0.97 | locus YDL074C, strain BRE1, active compounds read low 1 | locus YDL101C, strain DUN1, active compounds read low 0.981 | locus YDL134C, strain PPH21, active compounds read low 0.998 | locus YDL185W, strain tfp1, active compounds read low 0.985 | locus YDL192W, strain arf1, active compounds read low 1.01 | locus YDR001C, strain nth1, active compounds read low 0.978 | locus YDR069C, strain doa4, active compounds read low 0.94 | locus YDR101C, strain arx1, active compounds read low 1.05 | locus YDR137W, strain rgp1, active compounds read low 1.01 | locus YDR150W, strain NUM1, active compounds read low 1 | locus YDR159W, strain sac3, active compounds read low 0.986 | locus YDR162C, strain NBP2, active compounds read low 1.03 | locus YDR195W, strain ref2 0.939 | locus YDR297W, strain sur2, active compounds read low 0.981 | locus YDR318W, strain mcm21, active compounds read low 0.998 | locus YDR334W, strain swr1, active compounds read low 0.967 | locus YDR335W, strain msn5, active compounds read low 0.969 | locus YDR388W, active compounds read low 1 | locus YDR392W, strain spt3, active compounds read low 0.95 | locus YDR502C, strain sam2, active compounds read low 0.999 | locus YEL003W, strain gim4, active compounds read low 0.989 | locus YEL037C, strain rad23, active compounds read low 0.981 | locus YEL061C, strain CIN8 (second series), active compounds read low 0.975 | locus YER015W, strain faa2, active compounds read low 0.982 | locus YER016W, strain bim1, active compounds read low 0.976 | locus YER110C, active compounds read low 0.986 | locus YER111C, strain swi4, active compounds read low 0.98 | locus YER155C, strain BEM2 (second series), active compounds read low 0.972 | locus YER155C, strain BEM2, active compounds read low 1.02 | locus YER167W, strain BCK2, active compounds read low 1.01 | locus YFR010W, strain ubp6, active compounds read low 0.963 | locus YGL078C, strain dbp3, active compounds read low 0.967 | locus YGL086W, strain mad1, active compounds read low 1.01 | locus YGL167C, strain pmr1, active compounds read low 0.964 | locus YGL173C, strain kem1, active compounds read low 0.977 | locus YGL227W, strain vid30, active compounds read low 0.989 | locus YGL240W, strain doc1, active compounds read low 0.985 | locus YGL248W, strain PDE1, active compounds read low 0.981 | locus YGL253W, strain hxk2, active compounds read low 0.978 | locus YGR135W, strain pre9, active compounds read low 0.954 | locus YGR252W, strain gcn5, active compounds read low 0.939 | locus YHR013C, strain ard1, active compounds read low 0.954 | locus YHR027C, strain rpn1, active compounds read low 0.972 | locus YHR030C, strain SLT2, active compounds read low 1.03 | locus YHR079C, strain IRE1 (second series), active compounds read low 1 | locus YHR079C, strain IRE1, active compounds read low 1.02 | locus YHR094C, strain hxt1, active compounds read low 0.994 | locus YHR129C, strain ARP1, active compounds read low 0.997 | locus YHR142W, strain chs7, active compounds read low 0.963 | locus YHR200W, strain rpn10, active compounds read low 0.991 | locus YIL066C, strain RNR3, active compounds read low 1.01 | locus YIL073C, strain SPO22, active compounds read low 0.996 | locus YIL125W, strain kgd1, active compounds read low 0.994 | locus YIR030C, strain dcg1, active compounds read low 0.999 | locus YJL092W, strain hpr5, active compounds read low 0.991 | locus YJL095W, strain BCK1 (second series), active compounds read low 0.975 | locus YJL095W, strain BCK1, active compounds read low 0.979 and 1.04 | locus YJL115W, strain asf1, active compounds read low 0.975 | locus YJL129C, strain trk1, active compounds read low 1 | locus YJL134W, strain LCB3, active compounds read low 1.01 | locus YJL154C, strain vps35, active compounds read low 0.981 | locus YJL164C, strain tpk1, active compounds read low 0.962 | locus YJL166W, strain qcr8, active compounds read low 0.979 | locus YJL168C, strain set2, active compounds read low 0.996 | locus YJL187C, strain SWE1 (second series), active compounds read low 0.96 | locus YJL187C, strain SWE1, active compounds read low 0.988 | locus YJR043C, strain POL32, active compounds read low 1.03

Source: PubChem BioAssay AID1159580 (chemical genetic matrix, 2015)
